Inconclusive results are not listed. A number with no mark means an inactive call. Calls follow the shape of the dose curve; as a rule, active = well fitted curve in either direction with a large enough effect (not every such curve was filed as active); inconclusive = small, poorly fitted or top-dose-only effect, or another doubt; inactive = flat fitted curve, though single readings scatter.

Activity change, negative = inhibition data for 16 compounds are collected here from PubChem BioAssay (NCATS).
% is scaled to controls: 0 for no effect and ±100 for the full control effect.

A short description of the test: AP1 Signaling Pathway (AID 357). As to conditions: ME-180 (cervical carcinoma) AP-1-bla reporter, EGF-induced, beta-lactamase ratio, 5 h; at 7.69 µM (top of the series) unless noted. The essentials:
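In this screen, ME-180 cells in Opti-MEM with 0.5% dialyzed FBS received EC50 EGF and compound titrations for 5 h. AP-1 reporter beta-lactamase was detected via CCF4 ratio, giving AC50 for positive and negative modulators.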
Take `Cc1noc(C)c1C(=O)N1CCC[C@@]2(CCN(C(=O)NC(C)C)C2)C1`: the activity change, negative = inhibition was -0.0457%.

In the case of `COCC(=O)N1CCC2(CC1)CN(C(=O)Nc1cccc(C#N)c1)C2`, the activity change, negative = inhibition was 12.3%. As to `Cc1noc(C)c1C(=O)N1CCC2(CCN(C(=O)NC(C)C)CC2)CC1`, the activity change, negative = inhibition is -3.73%. In the case of `O=C(Nc1ccccc1)N1CC[C@@]2(CCCN(C(=O)c3ccco3)C2)C1`, the activity change, negative = inhibition is -6.95%. As to `CC(=O)N1CCC2(CCCN(c3ccccn3)C2)CC1`, the activity change, negative = inhibition was 4.59%. `CC(=O)N1CCC2(CCN(Cc3ccncc3)CC2)CC1`: the activity change, negative = inhibition was 5.96%.

Consider `O=C(Nc1cccc(F)c1)N1CCC2(CCNCC2)CC1`, for which the activity change, negative = inhibition is -5.25%. As for `COCC(=O)N1CCC2(CC1)CN(C(=O)Nc1cccc(F)c1)C2`, the activity change, negative = inhibition was -27.6%. The figure for `COCC(=O)N1CCC2(CC1)CN(Cc1cc(C(F)(F)F)cc(C(F)(F)F)c1)C2` is 11%; for `COCC(=O)N1CCC2(CCCN(C(=O)Nc3cccc(F)c3)C2)CC1` it is -4.55%; for `COCC(=O)N1CCC2(CC1)CN(C(=O)Nc1ccc(OC)cc1)C2` it is -2.15%. With `Cn1cccc1C(=O)N1CCC2(CC1)CN(C(=O)Nc1ccccc1)C2`, the activity change, negative = inhibition is -4.26%. For `COC(=O)N1CCC[C@@]2(CCN(C(=O)Nc3ccccc3)C2)C1`, the activity change, negative = inhibition is -3.51%. Regarding `O=C(c1ccncc1)N1CCC2(CC1)CN(c1ncccn1)C2`, the activity change, negative = inhibition was 7.49%. For `CC(C)NC(=O)N1CCC2(CC1)CCN(C(=O)c1ccco1)CC2`, the activity change, negative = inhibition is -2.03%. Take `O=C(Nc1ccccc1)N1CC2(CCN(C(=O)c3ccco3)CC2)C1`: the activity change, negative = inhibition was -2%.
